# Shown is part of a subset that was picked to be rich in hits.
# Tg IFNy HTS – T. gondii growth inhibition under IFN-gamma. Toxoplasma gondii growth in IFN-gamma-treated host cells; stronger effect = lower value. activity change, negative = inhibition, % (test concentration not listed). 69,000 tested, 3.8% active. AID 1259416; in the data active means activity change below about -70%, passing the limit was not always enough;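 further: host cells are HeLa cells infected with Toxoplasma gondii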
# Active calls of the source: *; ! = not active in a repeat.
SMILES,Tg IFNy HTS
O=S(=O)(c1ccccc1Cl)N1CCc2nc(-c3ccccc3)sc2C1,-15
Cn1ncc(Cl)c1-c1cc(C(=O)N[C@H](CN)Cc2cccc(F)c2)sc1Cl,-85*
Cc1ccc(-c2nnc(SCC(=O)Nc3ccccc3)o2)cc1,160
COCc1nc(N2C[C@H]3CC=CC[C@H]3C2)c2cnn(C)c2n1,-26
O=C(Cc1ccccc1)Nc1nccs1,-4
Cc1cc(Br)c2c(c1)c(N=NC(N)=S)c(O)n2C,-31
CC(=O)O[C@H]1C(=O)[C@@]2(C)[C@H]([C@H](OC(=O)c3ccccc3)[C@]3(O)C[C@H](OC(=O)[C@H](O)[C@@H](NC(=O)c4ccccc4)c4ccccc4)C(C)=C1C3(C)C)[C@]1(OC(C)=O)CO[C@@H]1C[C@@H]2O,-82*!
CCN(CC)c1ccc2c(C)c(CC(C)=O)c(=O)oc2c1,-98*
Cc1cccc(Nc2nc(C(=O)NCc3ccccc3Cl)nc3ccccc23)c1,-59
CN(CC(=O)Nc1ccc(CN2CCCCCC2)cc1)C1CCS(=O)(=O)C1 (stereo not given),-10
Cc1oc(-c2ccccc2)nc1Cc1noc(-c2cccnc2)n1,-87*
COc1cc2ncnc(Sc3ccc(Cl)cc3)c2cc1OC,6
O=C(Nc1cnn(C23CC4CC(CC(C4)C2)C3)c1)C1CC(c2c(F)cccc2Cl)=NO1 (stereo not given),-84*
CCOc1ccc(C(=O)N2CCC(C)(C(=O)NCc3ccc(F)cc3F)CC2)cc1,-2
COc1cccc(-c2nc3c(s2)CN(S(=O)(=O)c2ccccc2Cl)CC3)c1,-102*
CC1CCN(C(=O)c2cc3ccccc3s2)CC1,19
Cc1c(CN2CCC3(CC2)C(=O)N(Cc2ccccn2)C(=O)N3Cc2ccccc2)cnn1C,18
Cc1ccc(Nc2nc(C(=O)Nc3ccc(Br)cc3)nc3ccccc23)cc1,6
Clc1ccccc1CSc1nc2ccccc2[nH]1,-37
COc1cc(C(=O)N2CCc3c([nH]c4ccccc34)C2c2ccc(Cl)cc2)cc(OC)c1OC (stereo not given),1
CCOc1ccc(CNC(=O)c2cncc(OC)c2)cc1,-34
CCn1c(CCc2nc3ccccc3[nH]2)n[nH]c1=O,4
COc1cccc(C(=O)Nc2ccc(-c3nc(Cn4cc(C)cn4)c(C)o3)cc2)c1,-93*
CCc1ccc(S(=O)(=O)Nc2ccc(-c3nc(-c4ccc(C)cc4C)co3)cc2)cc1,-68
Cc1ccc(S(=O)(=O)N2[C@@H]3CNC[C@H]2C3c2ccc(/C=C/c3ccccc3)cc2)cc1 (stereo not given in full),-44
SMILES,Tg IFNy HTS
COc1ccc2oc(CNC(=O)CCNC(=O)c3ccccc3F)nc2c1,0
O=C1CCc2cc(S(=O)(=O)Nc3ccc(Br)cc3)cc3c2N1CC3,243
COc1cccc(-c2nc(Cn3nnc(C(=O)Nc4ccccc4)c3C)c(C)o2)c1OC,-50
Cc1cccc(C(=O)N2C[C@H]3CN(c4ccsc4)C(=O)[C@H]3C2)n1,3
CS(=O)(=O)c1ccc(C(=O)Nc2ccccc2)cc1,49
O=C(NC1CCC1)[C@H]1C[C@@H]2CN(C(=O)Nc3ccc(Cl)cc3)C[C@H]1O2,-7
Cc1nc(-c2ccc(Cl)cc2)sc1CCNC(=O)CC(C)C,2
CC(c1ccccc1)n1c(SCC(=O)O)nnc1C1CCOCC1 (stereo not given),8
O=C(NC1CCC12CCN(Cc1ccoc1)CC2)c1cnccn1 (stereo not given),-42
CCn1c(C2CCCN(C(=O)c3cc4c(nc3OC)CCC4)C2)n[nH]c1=O (stereo not given),9
COc1ccc(C(=O)c2sc3nc(C)cc(C(F)(F)F)c3c2N)cc1OC,-8
Cc1oc(-c2ccc(NC(=O)c3cc(F)cc(F)c3)cc2)nc1Cn1cccn1,20
COc1ccc(C)cc1NC(=O)Cn1c(=O)cc(-c2nc(C3CC3)no2)c2ccccc21,-87*
Cc1oc(-c2cccc(Cl)c2)nc1Cn1nnc(C(=O)Nc2ccccc2F)c1C,-11
CCc1nnc(SCC(=O)Nc2ccc(N3CCN(S(C)(=O)=O)CC3)cc2)o1,-11
CCN1c2cc(C)ccc2-n2cccc2C12CCN(C(=O)Nc1cccc(OC)c1)CC2,-59
COc1ccccc1NC(=O)CCCCCN1C(=O)c2cccc3cccc(c23)C1=O,20
O=C(Cn1ncc2c(N3CCCC3)ncnc21)Nc1ccccc1Br,-10
COCC1(C(=O)Nc2cccc(NC(=O)c3ccccc3OC)c2)CCC1,-2
C=CCn1c(-c2c(-c3ccccc3)ncn2CCO)nc2ccccc21,-11
CN1CC(=O)N2CCN(C(=O)COc3cccnc3)CC2C1=O (stereo not given),1
Cc1ccc(CN2C[C@@H]3c4nc(N(C)C)ncc4CS(=O)(=O)[C@H]3C2)cc1,7
CC(C)(Cc1ccc2ccccc2c1)NC[C@@H](O)COc1cccc(Cl)c1C#N,-72*
NS(=O)(=O)c1ccc(NC(=O)Nc2ccc(F)cc2)cc1,25
CCC(C)[C@H]1O[C@]2(C=C[C@@H]1C)C[C@@H]1C[C@@H](C/C=C(\C)[C@@H](OC3C[C@H](OC)C(O[C@H]4C[C@H](OC)[C@@H](NC(C)=O)[C@H](C)O4)[C@H](C)O3)[C@@H](C)/C=C/C=C3\CO[C@@H]4[C@H](O)C(C)=C[C@@H](C(=O)O1)[C@]34O)O2 (stereo not given in full),13
SMILES,Tg IFNy HTS
CC1CCN(c2ncnc3c2cnn3CC(=O)Nc2ccccc2C(F)(F)F)CC1,-81*
COc1cccc(-c2cnc(N(C)C)nc2C2CCCN(C(=O)Cc3c(C)noc3C)C2)c1 (stereo not given),-13
O=c1c(O)c(-c2ccccc2)oc2cc(O)cc(O)c12,67
COc1cc(Nc2ccnc3cc(Cl)ccc23)c(C(=O)O)cc1OC,-3
COc1cccc(C(=O)N2CCC3(CC2)Nc2ccc(Cl)cc2-n2cccc23)c1,37
CCN1C(=O)CCc2cc(NS(=O)(=O)c3ccc(C4CCCCC4)cc3)ccc21,-95*
C=CCn1c(Cc2ccc(OC)cc2)nnc1SCC(=O)NC1=NCCS1,-14
O=C(C1CC=CC1)N1CC[C@H](O)[C@@H]1Cc1ccncc1,-37
CCc1cc(C(=O)NCc2cccnc2Oc2cccc(C(F)(F)F)c2)no1,1
OC(CSc1nc2ccccc2s1)Cn1c2ccccc2c2ccccc21 (stereo not given),-75*
Cc1ccc(C(C)NC(=O)Cn2ncc3c(N4CCCCCC4)ncnc32)cc1 (stereo not given),105
O=c1c2ccccc2nnn1Cc1nc(Cc2ccccc2)n[nH]1,-28
COc1ccc(-c2nnc3n2C2(CCCC2)Cc2cc(OC)c(OC)cc2-3)cc1,-11
c1cnc(N2CCC3(CCN(CC4CCOCC4)CC3)C2)nc1,4
Cc1c(-c2ccccc2)n(-c2ccccc2)c2ccccc12,-90*
C=CC1CN2CCC1CC2[C@@H](O)c1ccnc2ccc(OC)cc12 (stereo not given in full),-60
O=S(=O)(NCc1ccccc1)N1CCCC(c2nc3ccccc3o2)C1 (stereo not given),-11
Cc1ccc2c(c1)NC1(CCN(C(=O)CCc3ccccc3)CC1)c1cccn1-2,5
Cc1ccc(S(=O)(=O)N2CCC3(CC2)Nc2ccc(Cl)cc2-n2cccc23)c(C)c1,3
CN1CC2(CCN(C(=O)CCc3nc4ccccc4[nH]3)C2)OC1=O (stereo not given),0
O=C1CC(Sc2ccc(Cl)cc2)C(=O)N1c1cc(F)c(Br)cc1F (stereo not given),-85*
CCC(NC(=O)c1sc(-c2ccccn2)nc1C)c1ccc(OC)cc1 (stereo not given),0
Cn1cccc1C(=O)N1CCC2OCCN(c3cccnc3)C2CC1 (stereo not given),20
O=C(c1cccc(Cl)c1)N1CCN(S(=O)(=O)c2cc3c4c(c2)CCN4C(=O)CC3)CC1,-14
Cc1c(NC(=O)c2ncoc2-c2ccc(F)cc2)c(=O)n(-c2ccccc2)n1C,-32
COc1ccc(-c2cc(C3CNC3)nc(C)n2)cc1,-77*
CCC(c1ccccn1)N(C)C(=O)Cc1cc(C)no1 (stereo not given),-6
Cc1cc(CN2CCC3(CCCN3c3ncccn3)CC2)nn1C,-22

# Source: PubChem (Broad Institute)
